Measured values: PubChem BioAssay (NCATS)
Inconclusive results are not listed. The source made the active and inactive calls. Calls come from the whole dose curve; as a rule, active = well fitted cell-killing curve with a large enough effect; inconclusive = small, poorly fitted or top-dose-only effect, or effect the other way; inactive = flat fitted curve, though single readings scatter.

system: CASKI; assay: Primary qHTS to identify gynecologic anti-cancer compounds using libraries of approved drugs and bioactive compounds (AID 1345084); conditions: Gynecologic cancer cell panel viability, ATPlite luminescence, 48 h; series mostly up to 57.5 µM; activity change, negative = cytotoxicity: at the top concentration; note: nearly all actives have a fitted effect of over 55% in size
In short: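 Cells, 1,000 per well, plated 16 h, then exposed 48 h at 37 C to compounds. Viability by ATPlite luminescence after 15 min at room temperature.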
% is set by controls: 0 for no effect and ±100 for the full control effect; potency is the fitted concentration of half-maximal effect.

Q: How did the “activity change, negative = cytotoxicity” value turn out when O=C(Nc1ccn(Cc2ccc(O)cc2C(F)(F)F)n1)c1c(F)cccc1F was run?
A: 11.6% (inactive)

Q: CC(O)C(C)n1ncn(-c2ccc(N3CCN(c4ccc(OCC5COC(Cn6cncn6)(c6ccc(Cl)cc6Cl)O5)cc4)CC3)cc2)c1=O (stereo unspecified) was tested. Which “activity change, negative = cytotoxicity” value did it give?
A: -0.636% (inactive)

Q: Which “activity change, negative = cytotoxicity” value does the source give for CN(C)C(=O)Nc1cccc(-c2ccc(N(C)C)cc2)c1 here?
A: 10.6% (inactive)

Q: Which “activity change, negative = cytotoxicity” value does the source give for C[C@@H]1CCCN1CCc1cc2cc(-c3ccc(C#N)cc3)ccc2o1 here?
A: -4.1% (inactive)

Q: For Cc1cc(C(=O)Nc2cc(Nc3ccc4c(/C=C/c5ccccn5)n[nH]c4c3)ccc2F)n(C)n1, which “activity change, negative = cytotoxicity” value is on record?
A: -0.682% (inactive)

Q: For COc1nc2ccc(Br)cc2cc1[C@@H](c1ccccc1)[C@@](O)(CCN(C)C)c1cccc2ccccc12, which “activity change, negative = cytotoxicity” value is on record?
A: -0.237% (inactive)

Q: Cn1ncc(Cl)c1-c1cc(C(=O)N[C@H](CN)Cc2ccc(F)c(F)c2)oc1Cl was tested. Which Potency did it give?
A: 3.98 µM (active)

Q: How did the “activity change, negative = cytotoxicity” value turn out when C=C1CC[C@@H](O)[C@]2(C)C[C@H]3OC(=O)C(=C)[C@H]3CC12 (stereo partly specified) was run?
A: -3.3% (inactive)

Q: For C[C@@H]1O[C@@H](O[C@H]2[C@@H](OC(=O)[C@]34CCC(C)(C)CC3C3=CCC5[C@@]6(C)C[C@H](O)[C@H](O[C@@H]7O[C@H](CO)[C@@H](O)[C@H](O)[C@H]7O[C@@H]7OC[C@@H](O)[C@H](O)[C@H]7O)[C@@](C)(C(=O)O)C6CC[C@@]5(C)[C@]3(C)CC4)OC[C@H](O)[C@@H]2O)[C@H](O)[C@H](O)[C@H]1O[C@@H]1OC[C@@H](O)[C@H](O)[C@H]1O (stereo partly specified), which activity change, negative = cytotoxicity is on record?
A: -11.2% [at 6.55 µM] (inactive)

Q: How did the “activity change, negative = cytotoxicity” value turn out when COc1ccc(N2CCN(C(=O)c3cc4c(s3)-c3ccccc3S(=O)(=O)C4)CC2)cc1 was run?
A: 1.45% (inactive)

Q: For C=C1/C(=C/C=C2\CCC[C@]3(C)[C@@H]([C@@H](C)OCCC(O)(CC)CC)CC[C@@H]23)C[C@@H](O)C[C@@H]1O, which “activity change, negative = cytotoxicity” value is on record?
A: 10.7% (inactive)
